For 21 compounds, Potency and outcome results are on record in PubChem BioAssay (Tox21).

A short description of test [1]: qHTS assay for small molecule agonists of the p53 signaling pathway (AID 651631; calls by dose curve; also: nearly all actives have a fitted effect of over 15% in size). The method in brief:
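HCT-116 cells carrying a beta-lactamase reporter under p53 response elements were dosed with compound for 16 h at 37 °C. LiveBLAzer B/G FRET substrate was then added for 2 h at room temperature, and fluorescence intensity was read to detect pathway agonism.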
In general terms: Quantitative high-throughput screening tests each substance at several concentrations.

Test [2] can be described thus: qHTS assay for small molecules that induce genotoxicity in human embryonic kidney cells expressing luciferase-tagged ATAD5 (AID 651632). Also: nearly all actives have a fitted effect of over 15% in size. Also: potency is read from the fitted curve at half-maximal effect. The method in brief:
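Cells were seeded at 2,000 per well, dosed with compound, and incubated 16 hr at 37C in 5% CO2. Luciferase activity was then quantified after a 30 min room-temperature incubation with Amplite.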

Test [3] is described as follows: qHTS assay for small molecule agonists of the p53 signaling pathway - cell viability (AID 651633; calls by dose curve;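 also: p53RE-bla HCT reporter cells with a stable beta-lactamase p53 reporter; series mostly up to about 83 µM; nearly all actives have a fitted effect of over 30% in size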). The gist of the method: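 p53RE-bla cells, seeded at 4,000 per well and rested 5 h at 37 C/5% CO2, received compounds in DMSO for 16 h at 37 C. CellTiter-Glo was then added, and luminescence was read after 30 min at room temperature to gauge cytotoxicity.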
A short description of test [4]: qHTS assay for small molecules that induce genotoxicity in human embryonic kidney cells expressing luciferase-tagged ATAD5 - cell viability (AID 651634; calls by dose curve; also: nearly all actives have a fitted effect of over 25% in size). The gist of the method: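 Cells (HEK293T, luciferase-tagged ATAD5) are seeded at 2,000 per well, dosed with compound or DMSO vehicle, and incubated 15.5 hr at 37C and 5% CO2. CellTiter-Fluor is added for 30 min before fluorescence is measured.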

The nature of test [5]: qHTS assay for small molecule disruptors of the mitochondrial membrane potential - cell viability (AID 720634; calls by dose curve;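 also: human HepG2 liver cancer cells; series mostly up to about 83 µM; nearly all actives have a fitted effect of over 20% in size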). The method in brief:
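Cytotoxicity was measured by ATP quantitation in HepG2 wells that had first been treated with compound for 1 hr and stained with m-MPI dye; CellTiter-Glo incubation was 30 min at room temperature.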

Test [6] can be described thus: qHTS assay for small molecule disruptors of the mitochondrial membrane potential (AID 720635). Also: potency is read from the fitted curve at half-maximal effect. The method in brief:
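HepG2 cells (2,000/well) attached overnight at 37C, then took compound for 1 hr at 37C, 5% CO2. Mito-MPS dye was added for 30 min; fluorescence was read at 490/535 nm (monomers) and 540/590 nm (aggregates).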

Test [7] in a line: qHTS assay to test for compound auto fluorescence at 590 nm (red) in HepG2 cells (AID 720674). The gist of the method:
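Compound auto-fluorescence is scored relative to Rose Bengal sodium, measured at 540/590 nm in live HepG2 cultures after 1 hr compound contact (37 C, 5% CO2).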

Test [8] is described as follows: qHTS assay to test for compound auto fluorescence at 460 nm (blue) in HEK293 cells (AID 720678). The gist of the method:
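Triamterene serves as the blue fluorophore standard. Compound signal at 405/460 nm is read in HEK293 wells (2,000 cells, 10% dialyzed FBS) after overnight treatment at 37C.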

The nature of test [9]: qHTS assay to test for compound auto fluorescence at 590 nm (red) in HEK293 cells (AID 720679). The method in brief: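 We plated HEK293 cells in 10% dialyzed FBS medium, let them adhere for 4-5 hr, then added 23 nL compound. Overnight at 37C and 5% CO2 preceded fluorescence measurement at 540/590nm.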
Test [10] in a line: qHTS assay to test for compound auto fluorescence at 535 nm (green) in HepG2 cells (AID 720675).

Inconclusive results are not listed. Calls of active or inactive are those of the source. Unless noted, calls follow the shape of the dose curve; as a rule, active = well fitted curve in the direction sought with a large enough effect in the repeat runs; inconclusive = weak or mixed curves; inactive = no such curve, though single readings can be large; an effect the other way counts as inactive or inconclusive. Residues, ends and D or L forms follow the SMILES beside them.

Turning to `Nc1cc(Cl)c(NC2=NCCN2)c(Cl)c1`, the Potency result in test [1], in [2], in test [3], in test [4], in test [5] and in [6] was “inactive” each time. The Potency result in test [8] was “inactive”. Further, the compound was classed as inactive in test [7] and in test [9].

`C/C=C/C1=C(C(=O)O)N2C(=O)[C@@H](NC(=O)[C@H](N)c3ccc(O)cc3)[C@H]2SC1`: the Potency entry in test [1], in test [2], in test [3], in [4], in [5] and in test [6] was “inactive” throughout. The Potency entry in test [10] is “inactive”. Besides, in [9], the outcome was inactive.

With `Cc1c(O)c(=O)ccn1C`, the Potency result in [1], in test [2], in [3], in [4], in test [5] and in test [10] was “inactive” throughout. Further, in test [8], the Potency result was “inactive”. Further, the compound was classed as inactive in test [7] and in [9].

For the compound `CC(C)[C@H](NC(=O)[C@H](CC(=O)O)NC(=O)[C@H](CCCCN)NC(=O)[C@@H](N)CCCN=C(N)N)C(=O)N[C@@H](Cc1ccc(O)cc1)C(=O)O` (H-RKDVY-OH), the Potency result in [1], in test [2], in test [3], in test [4], in test [5] and in test [6] was “inactive” throughout. For the same compound, the Potency entry in test [10] and in [8] was “inactive” in each case. In test [9], the compound was called inactive.

Turning to `C[C@H](NCCc1ccc(O)cc1)[C@H](O)c1ccc(O)cc1`, the Potency result in test [1], in [2], in [3], in test [4], in [5] and in [6] was “inactive” each time. For the same compound, the Potency entry in test [10] and in [8] was “inactive” in each case. Also, in test [9], the call was inactive.

Take `NC(=O)[C@@H]1CCCN1C(=O)[C@H](Cc1cnc[nH]1)NC(=O)[C@@H]1CCC(=O)N1`: the Potency result in test [1], in test [2], in [3], in test [4], in [5] and in test [6] was “inactive” in each case. Further, the Potency result in test [10] and in [8] was “inactive” in each case. For the same compound, in test [9], the result was inactive.

For `Nc1nc(NC2CC2)c2ncn([C@@H]3C=C[C@@H](CO)C3)c2n1`, the Potency result in [1], in test [3], in test [4], in test [5], in test [6] and in test [10] was “inactive” throughout. Also, the Potency entry in test [8] was “inactive”. For the same compound, in [2], the Potency is 13.3 µM (active). In addition, the result in test [9] was inactive.

For the compound `COC(=O)[C@H]1[C@H]2C[C@H]3c4[nH]c5ccccc5c4CCN3C[C@H]2CC[C@@H]1O`, the Potency entry in test [1], in test [2], in test [3], in test [4], in test [5] and in [6] was “inactive” throughout. In addition, in [8], the Potency entry is “inactive”. Moreover, the outcome in [7] and in test [9] was inactive.

As to `CC(C)[N+]1(C)[C@@H]2CC[C@H]1CC(OC(=O)C(CO)c1ccccc1)C2` (stereo partly specified), the Potency entry in test [1], in test [2], in test [3], in test [4], in test [5] and in test [6] was “inactive” each time. The Potency result in test [10] and in [8] was “inactive” throughout. For the same compound, the call in [9] was inactive.

Take `CN(C)CCC(O)(c1ccccc1)c1ccccc1Cl` (stereo unspecified): the Potency entry in [1], in [2], in test [3], in [4], in test [5] and in test [6] was “inactive” throughout. Further, in test [8], the Potency entry was “inactive”. For the same compound, the call in test [9] was inactive.

With `Cc1cnc(C(=O)O)c[n+]1[O-]`, the Potency result in [1], in [2], in test [3], in [4], in [5] and in test [6] was “inactive” throughout. Besides, the Potency result in test [8] is “inactive”. In addition, the compound was classed as inactive in test [7] and in [9].

In the case of `N=C(N)c1ccc(/C=C/c2ccc(C(=N)N)cc2O)cc1`, the Potency result in test [1], in test [2], in [3], in test [4], in test [5] and in [8] was “inactive” throughout. The Potency in test [6] was 1.97 µM (active). Besides, the outcome in [9] was inactive.

On to `NCCCC[C@H](NC(=O)[C@@H]1CCCN1C(=O)[C@@H]1CSSC[C@H](N)C(=O)N[C@@H](Cc2ccc(O)cc2)C(=O)N[C@@H](Cc2ccccc2)C(=O)N[C@@H](CCC(N)=O)C(=O)N[C@@H](CC(N)=O)C(=O)N1)C(=O)NCC(N)=O`, for which the Potency result in test [1], in test [2], in [3], in test [4], in test [5] and in test [6] was “inactive” throughout. Also, in test [8], the Potency entry was “inactive”. Also, the call in [7] and in test [9] was inactive.

Take `CN[C@H](CC(C)C)C(=O)N[C@H]1C(=O)N[C@@H](CC(N)=O)C(=O)N[C@H]2C(=O)N[C@H]3C(=O)N[C@H](C(=O)N[C@@H](C(=O)O)c4cc(O)cc(O)c4-c4cc3ccc4O)[C@H](O)c3ccc(c(Cl)c3)Oc3cc2cc(c3O[C@@H]2O[C@H](CO)[C@@H](O)[C@H](O)[C@H]2O[C@H]2C[C@](C)(N)C(O)[C@H](C)O2)Oc2ccc(cc2Cl)[C@H]1O` (stereo partly specified): the Potency result in [1], in test [2], in test [3], in [4], in test [5] and in test [6] was “inactive” throughout. The Potency entry in test [10] and in test [8] was “inactive” each time. The outcome in test [9] was inactive.

With `O=P(O)(O)C(O)(Cn1ccnc1)P(=O)(O)O`, the Potency result in [1], in test [2], in test [3], in test [4], in [5] and in test [6] was “inactive” in each case. In [8], the Potency entry was “inactive”. For the same compound, the compound was called inactive in test [7] and in [9].

For `COc1ccc(/C=N/NC(=O)c2ccncc2)c(C(=O)O)c1OC`, the Potency entry in [1], in test [2], in [3], in [4], in test [5] and in [6] was “inactive” each time. Moreover, the Potency result in [8] is “inactive”. For the same compound, the compound was classed as inactive in [7] and in [9].

Turning to `N=C(N)n1cccn1`, the Potency entry in test [1], in [2], in [3], in test [4], in test [5] and in [6] was “inactive” each time. Moreover, the Potency result in test [8] was “inactive”. The compound was called inactive in test [7] and in test [9].

As for `C=C1[C@H](CO)[C@@H](O)C[C@@H]1n1cnc2c(=O)[nH]c(N)nc21`, the Potency result in test [1], in test [2], in test [3], in test [4], in [5] and in [6] was “inactive” each time. Also, the Potency result in test [8] is “inactive”. The call in [7] and in [9] was inactive.

In the case of `CC[C@H]1OC(=O)C[C@@H](O)[C@H](C)[C@@H](O[C@@H]2O[C@H](C)[C@@H](O[C@H]3C[C@@](C)(O)[C@@H](O)[C@H](C)O3)[C@H](N(C)C)[C@H]2O)[C@@H](CC=O)C[C@@H](C)C(=O)/C=C/C(C)=C/[C@@H]1CO[C@@H]1O[C@H](C)[C@@H](O)[C@@H](OC)[C@H]1OC`, the Potency result in test [1], in test [2], in [3], in test [4], in test [5] and in test [6] was “inactive” each time. In addition, the Potency entry in test [8] was “inactive”. Also, the call in [7] and in test [9] was inactive.

On to `O=C1CC[C@@H](C(=O)N[C@H]2C[C@@H]2c2ccccc2)N1`, for which the Potency result in test [1], in [2], in test [3], in test [4], in test [5] and in test [6] was “inactive” throughout. In addition, the Potency result in [10] and in [8] was “inactive” in each case. In test [9], the call was inactive.

In the case of `CCC(O)c1ccccc1` (stereo unspecified), the Potency entry in test [1], in [2], in test [3], in [4], in test [5] and in test [6] was “inactive” each time. Further, the Potency result in test [8] is “inactive”. The result in [7] and in [9] was inactive.
